Our source for the Potency values is PubChem BioAssay (Tox21).

Records with an inconclusive call do not appear. Calls of active or inactive are those of the source. Unless noted, calls follow the shape of the dose curve; as a rule, active = well fitted curve in the direction sought with a large enough effect in the repeat runs; inconclusive = weak or mixed curves; inactive = no such curve, though single readings can be large; an effect the other way counts as inactive or inconclusive.

Experiment [1] in a line: A CellTox Green Cytotoxicity Assay to monitor cytotoxicity in HEK293 cells - 32 hour (AID 1224881). Also: nearly all actives have a fitted effect of over 40% in size. Also: potency is read from the fitted curve at half-maximal effect. A digest of the protocol: (§1)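 Real-time, in one plate: 600 HEK293 cells/well with dead-cell DNA dye, pinned compound after 5 h, 37 C incubation over 40 h; viable cells give no appreciable fluorescence.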
Experiment [2] can be described thus: A CellTox Green Cytotoxicity Assay to monitor cytotoxicity in HepG2 cells - 0 hour (AID 1224882). Also: nearly all actives have a fitted effect of over 35% in size. Summed up: (§2)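 Cytotoxicity was tracked as dead-cell DNA fluorescence in HepG2 cells treated with test compounds at 37 C; each time-point value comes from one kinetic series spanning 0, 8, 16, 24, 32 and 40 h.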
The nature of experiment [3]: A CellTox Green Cytotoxicity Assay to monitor cytotoxicity in HepG2 cells - 32 hour (AID 1224883). Also: nearly all actives have a fitted effect of over 50% in size. Also: potency is read from the fitted curve at half-maximal effect. A digest of the protocol: as §2
The nature of experiment [4]: A CellTox Green Cytotoxicity Assay to monitor cytotoxicity in HEK293 cells - 8 hour (AID 1224884). Also: nearly all actives have a fitted effect of over 35% in size. Also: potency is read from the fitted curve at half-maximal effect. Summed up:
as §1

Experiment [5] can be described thus: qHTS RealTime-Glo MT Cell Viability Assay in HepG2 cells - 16 hour (AID 1224885). Also: nearly all actives have a fitted effect of over 50% in size. Also: potency is read from the fitted curve at half-maximal effect. Summed up: (§3)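 Viability was tracked continuously by NanoLuc luminescence from prosubstrate reduced by living HepG2 cells, at successive time points over 40 h of compound exposure. Cells with reagent were preincubated 5 h at 37 °C before compound addition.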
Experiment [6] is described as follows: qHTS RealTime-Glo MT Cell Viability Assay in HEK293 cells - 24 hour (AID 1224886). Also: nearly all actives have a fitted effect of over 50% in size. Also: potency is read from the fitted curve at half-maximal effect. Summed up:
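Viability tracked continuously by luminescence as live cells reduce a prosubstrate for NanoLuc; HEK293 cells preincubated 5 h, compound-treated at 37 C, and read at 0, 8, 16, 24, 32 and 40 h.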

Experiment [7] can be described thus: qHTS RealTime-Glo MT Cell Viability Assay in HEK293 cells - 8 hour (AID 1224887). Also: nearly all actives have a fitted effect of over 50% in size. Also: potency is read from the fitted curve at half-maximal effect. Summed up: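 Kinetic, non-lysing viability readout. Seed HEK293 (600/well) with reagent, incubate 5 h at 37 C/5% CO2, pin 23 nL compound in DMSO, incubate at 37 C, read luminescence at 0, 8, 16, 24, 32, 40 h.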
Experiment [8] in a line: qHTS RealTime-Glo MT Cell Viability Assay in HepG2 cells - 0 hour (AID 1224889). Also: nearly all actives have a fitted effect of over 50% in size. Summed up:
as §3

A short description of experiment [9]: A CellTox Green Cytotoxicity Assay to monitor cytotoxicity in HepG2 cells - 8 hour (AID 1224890). Also: nearly all actives have a fitted effect of over 45% in size. A digest of the protocol:
as §2

The nature of experiment [10]: qHTS assay to identify small molecule antagonists of the estrogen receptor alpha (ER-alpha) signaling pathway using the BG1 cell line in the presence of 0.1 nM 17-beta-estradiol - cell viability counter screen (AID 1259241). Also: nearly all actives have a fitted effect of over 40% in size. Also: potency is read from the fitted curve at half-maximal effect. A digest of the protocol:
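Following 5 days in phenol red-free medium with charcoal-stripped serum, VM7Luc4E2 cells received test compounds alongside 0.1 nM 17beta-estradiol (final) at 37C for 22 hr. Live cells were then quantified via protease-substrate fluorescence.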

Experiment [11] can be described thus: qHTS assay to identify small molecule HDAC inhibitors (AID 1259364).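 Also: wild-type HCT-116 cells with endogenous class I/II HDAC activity; top concentration of the series differs between compounds; nearly all actives have a fitted effect of over 45% in size.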 Summed up:
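HCT-116 wt cells, 1,500/well, overnight attach. Compounds (DMSO) 2 h, 37 °C. HDAC-Glo I/II, 30 min RT. Luminescence.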

A short description of experiment [12]: qHTS assay to identify small molecule HDAC inhibitors - cell viability counter screen (AID 1259365). Also: nearly all actives have a fitted effect of over 50% in size. Also: potency is read from the fitted curve at half-maximal effect. Summed up:
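HCT-116 wild-type, overnight attachment; 2hr drug exposure, 37C; CellTiter-Glo luminescent ATP readout after 30min RT.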

Experiment [13] can be described thus: qHTS assay to identify small molecule agonists of the sonic hedgehog signaling (Shh) pathway - cell viability counter screen (AID 1259366). Also: nearly all actives have a fitted effect of over 50% in size. Also: potency is read from the fitted curve at half-maximal effect. Summed up: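 Compounds in DMSO were pin-transferred onto 3T3 Gli1-Luc cells that had settled 4hr; plates then stood 24hr at 37C and 5% CO2. One hour before the end, CellTiter-Fluor was added and fluorescence recorded.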

A short description of experiment [14]: qHTS assay to identify small molecule antagonists of the sonic hedgehog signaling (Shh) pathway - cell viability counter screen (AID 1259367). Also: nearly all actives have a fitted effect of over 55% in size. Also: potency is read from the fitted curve at half-maximal effect. Summed up:
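Tox21 library chemicals were tested on a Gli1-Luc NIH/3T3 clone (2,000 cells/well) stimulated by conditioned medium; viability was quantified as fluorescence from CellTiter-Fluor reagent added at 23 hr.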

Experiment [15] can be described thus: qHTS assay to identify small molecule agonists of the sonic hedgehog signaling (Shh) pathway (AID 1259368; calls by dose curve;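 also: NIH/3T3-derived 3T3Gli1-Luc cells carrying a stable Gli1-driven firefly luciferase reporter; series mostly up to about 92 µM; nearly all actives have a fitted effect of over 15% in size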). Summed up: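 Following a 24 hr incubation with DMSO-dissolved compounds at 37 C, 5% CO2, Gli1-Luc NIH/3T3-derived cells received luciferase reagent for 30 min at room temperature prior to luminescence measurement.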
Experiment [16] can be described thus: qHTS assay to identify small molecule antagonists of the androgen receptor (AR) signaling pathway using the MDA cell line in the presence of 0.5 nM R1881 - cell viability counter screen (AID 1259242). Also: nearly all actives have a fitted effect of over 45% in size. Also: potency is read from the fitted curve at half-maximal effect. A digest of the protocol:
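Cells seeded at 3,000/well and allowed 5 hr at 37C, 0% CO2 before compound transfer and R1881 (0.5 nM final) addition; 16 hr later, live-cell protease fluorescence indicated cytotoxicity.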

Experiment [17] in a line: A CellTox Green Cytotoxicity Assay to monitor cytotoxicity in HEK293 cells - 16 hour (AID 1224888). Also: nearly all actives have a fitted effect of over 35% in size. Also: potency is read from the fitted curve at half-maximal effect. Summed up:
as §1

Experiment [18] has as its target Estrogen receptor (Homo sapiens) (UniProt P03372). Nature of the experiment: qHTS assay to identify small molecule antagonists of the estrogen receptor alpha (ER-alpha) signaling pathway using the BG1 cell line in the presence of 0.1 nM 17-beta-estradiol (AID 1259244). Also: nearly all actives have a fitted effect of over 50% in size. Also: potency is read from the fitted curve at half-maximal effect. A digest of the protocol:
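Luciferase signal from VM7Luc4E2 ERE-reporter cells, co-dosed with test compound and 0.1 nM final 17beta-estradiol for 22 h, read with ONE-Glo.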

Experiment [19] concerns the target Androgen receptor (Homo sapiens) (UniProt P10275). Nature of the experiment: qHTS assay to identify small molecule antagonists of the androgen receptor (AR) signaling pathway using the MDA cell line in the presence of 0.5 nM R1881 (AID 1259243). Also: nearly all actives have a fitted effect of over 50% in size. A digest of the protocol: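 Luminescence from an AR/GR-responsive MMTV-luciferase construct in MDA-kb2 breast carcinoma cells, read 30 min after ONE-Glo, following 16 hr co-treatment with compounds and 0.5 nM R1881.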

Sequence of Estrogen receptor (Homo sapiens) (P03372 whole entry, looked up): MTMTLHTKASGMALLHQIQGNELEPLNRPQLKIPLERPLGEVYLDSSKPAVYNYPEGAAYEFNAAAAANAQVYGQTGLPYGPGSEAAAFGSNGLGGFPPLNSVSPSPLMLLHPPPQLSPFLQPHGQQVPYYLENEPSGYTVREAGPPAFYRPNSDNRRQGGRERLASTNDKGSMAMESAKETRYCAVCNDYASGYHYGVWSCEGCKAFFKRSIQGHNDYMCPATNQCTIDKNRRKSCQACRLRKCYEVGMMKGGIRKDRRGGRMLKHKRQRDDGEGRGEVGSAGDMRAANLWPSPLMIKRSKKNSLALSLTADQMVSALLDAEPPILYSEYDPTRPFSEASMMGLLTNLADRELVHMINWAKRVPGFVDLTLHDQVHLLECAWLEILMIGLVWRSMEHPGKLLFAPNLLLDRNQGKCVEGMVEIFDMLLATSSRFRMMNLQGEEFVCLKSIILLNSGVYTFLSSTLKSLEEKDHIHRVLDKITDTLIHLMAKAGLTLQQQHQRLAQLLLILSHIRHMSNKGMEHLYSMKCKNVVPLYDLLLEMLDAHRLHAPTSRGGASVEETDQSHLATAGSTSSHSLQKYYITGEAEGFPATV
Sequence of Androgen receptor (Homo sapiens) (P10275 whole entry, looked up): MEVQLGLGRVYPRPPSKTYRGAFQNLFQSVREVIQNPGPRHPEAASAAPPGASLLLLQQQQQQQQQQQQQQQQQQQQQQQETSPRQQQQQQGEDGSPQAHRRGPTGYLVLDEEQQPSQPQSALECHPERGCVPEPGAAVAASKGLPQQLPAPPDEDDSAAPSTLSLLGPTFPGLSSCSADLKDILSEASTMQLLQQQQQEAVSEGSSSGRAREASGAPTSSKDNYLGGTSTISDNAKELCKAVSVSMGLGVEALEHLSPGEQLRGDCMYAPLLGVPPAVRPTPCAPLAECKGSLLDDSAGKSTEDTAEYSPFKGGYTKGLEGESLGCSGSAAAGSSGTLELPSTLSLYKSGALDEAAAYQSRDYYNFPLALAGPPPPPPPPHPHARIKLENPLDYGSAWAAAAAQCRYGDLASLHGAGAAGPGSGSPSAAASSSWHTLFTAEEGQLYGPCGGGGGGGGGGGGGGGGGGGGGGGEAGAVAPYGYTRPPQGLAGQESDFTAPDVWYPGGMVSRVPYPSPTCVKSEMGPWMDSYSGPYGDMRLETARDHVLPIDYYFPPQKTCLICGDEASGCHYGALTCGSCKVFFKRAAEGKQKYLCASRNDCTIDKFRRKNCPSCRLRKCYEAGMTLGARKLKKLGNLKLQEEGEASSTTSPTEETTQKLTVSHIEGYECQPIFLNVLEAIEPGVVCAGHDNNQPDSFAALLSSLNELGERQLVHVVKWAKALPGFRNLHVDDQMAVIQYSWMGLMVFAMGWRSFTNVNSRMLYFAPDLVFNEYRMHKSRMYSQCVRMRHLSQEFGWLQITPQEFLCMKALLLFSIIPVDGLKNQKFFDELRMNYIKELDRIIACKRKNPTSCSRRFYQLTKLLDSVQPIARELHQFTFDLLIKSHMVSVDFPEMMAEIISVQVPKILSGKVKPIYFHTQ

Turning to `O=S(=O)(NS(=O)(=O)C(F)(F)F)C(F)(F)F`, the Potency entry in experiment [1], in experiment [2], in experiment [4], in experiment [5], in [7] and in experiment [8] was “inactive” throughout. The Potency result in experiment [9], in [10], in experiment [11], in experiment [12], in experiment [13] and in [14] was “inactive” throughout. For the same compound, in [15], the Potency entry is “inactive”. The Potency in experiment [3] was 48.9 µM (active); in experiment [6], 1.23 µM (active).

For the compound `CCCCn1cc[n+](C)c1.[Cl][Fe-]([Cl])([Cl])[Cl]`, the Potency entry in [1], in [2], in experiment [3], in experiment [4], in experiment [5] and in experiment [6] was “inactive” each time. Moreover, the Potency entry in experiment [7], in [8], in [9], in experiment [10], in experiment [16] and in [11] was “inactive” each time. Also, the Potency entry in experiment [12], in [14] and in [15] was “inactive” throughout.

For `O=[N+]([O-])c1cc(C(F)(F)F)c(Cl)c([N+](=O)[O-])c1Nc1ncc(C(F)(F)F)cc1Cl`, the Potency was 24.5 µM (active) in experiment [1]; 4.9 µM (active) in experiment [3]; 49 µM (active) in experiment [4]; 24.5 µM (active) in experiment [5]; 5.49 µM (active) in experiment [7]; 49 µM (active) in [17]. Further, the Potency in [10] was 21.7 µM (active); in experiment [16], 4.86 µM (active); in experiment [18], 24.3 µM (active); in experiment [12] it was 54.5 µM (active); in [13], 4.33 µM (active); in [14], 6.11 µM (active). The Potency entry in [2], in experiment [8], in experiment [9], in [11] and in [15] was “inactive” in each case.

As to `O=C(CCCCl)c1ccc(F)cc1`, the Potency result in experiment [1], in experiment [2], in [3], in experiment [4], in [5] and in [7] was “inactive” in each case. Also, the Potency result in [17], in [8], in experiment [9], in [10], in experiment [16] and in experiment [19] was “inactive” in each case. Besides, the Potency result in [18], in experiment [11], in experiment [12], in [13], in experiment [14] and in experiment [15] was “inactive” each time.

Regarding `Cc1ccc2cc3c(ccc4ccccc43)c3c2c1CC3`, the Potency result in [1], in [2], in experiment [4], in [5], in experiment [6] and in [7] was “inactive” each time. Besides, the Potency result in experiment [8], in experiment [9], in experiment [10], in [16], in [11] and in experiment [12] was “inactive” throughout. The Potency entry in experiment [14] and in [15] was “inactive” each time. Besides, the Potency was 6.93 µM (active) in experiment [3] and 0.546 µM (active) in experiment [18].

Consider `CSC(=O)c1c(C(F)F)nc(C(F)(F)F)c(C(=O)SC)c1CC(C)C`, for which the Potency result in experiment [1], in experiment [2], in experiment [3], in experiment [4], in experiment [5] and in experiment [7] was “inactive” in each case. Besides, the Potency result in [17], in experiment [8], in [9], in [10], in experiment [16] and in experiment [18] was “inactive” each time. The Potency entry in experiment [11], in experiment [12], in experiment [14] and in [15] was “inactive” each time.

On to `CC1CCCC1`, for which the Potency result in experiment [1], in experiment [2], in experiment [3], in experiment [4], in experiment [5] and in experiment [6] was “inactive” throughout. The Potency entry in [7], in experiment [8], in [9], in experiment [10], in [16] and in [11] was “inactive” in each case. The Potency result in experiment [12], in experiment [13], in experiment [14] and in [15] was “inactive” throughout.

Turning to `C#CCO`, the Potency result in experiment [1], in experiment [2], in experiment [3], in experiment [4], in experiment [5] and in experiment [7] was “inactive” each time. Besides, the Potency result in [17], in experiment [8], in experiment [9], in experiment [10], in [16] and in experiment [18] was “inactive” in each case. Also, the Potency result in experiment [11], in experiment [12], in experiment [13], in [14] and in [15] was “inactive” throughout.
